Compound activity deposited in PubChem by Broad Institute.
Only a selection was taken, and hits are over-represented in it overall.
Tg IFNy HTS: T. gondii growth inhibition with IFN-gamma, primary screen, cell-based; Toxoplasma gondii growth in IFN-gamma-treated host cells; hits give low values; activity change, negative = inhibition, % (no concentration beside the values); 3.8% of 69,000 active; in the data active = activity change below about -70%, passing the limit was not always enough;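 note: host cells are HeLa cells infected with Toxoplasma gondii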
Each line names hits and unclear results; the compound was inactive in the other large screens.

CC(C)(C)c1[nH]cnc1/C=c1\[nH]c(=O)/c(=C/c2ccccc2)[nH]c1=O	Tg IFNy HTS -87
CC1=C(C(=O)Nc2ccc(C)cc2Cl)C2(CCN(Cc3ccccc3)CC2)OC1=O	none
CCCn1c(=O)c(-c2nc(-c3ccc(Br)cc3)no2)c(O)c2ccccc21	none
CCNC(=O)NCC1CCN(Cc2cc(F)ccc2OC)C1 (centres undefined)	none
CCc1ccc(CN2CCC(CNS(=O)(=O)C3CC3)C2)nc1 (centres undefined)	none
O=C(O)CCCNC1C=CS(=O)(=O)C1 (centres undefined)	none
CCc1ccc(CN2CC[C@H]3[C@H](CO[C@H]3CN3CCOCC3)C2)o1	none
O=C(c1ccccn1)N1CCOCC2(CCN(c3ccccn3)C2)C1 (centres undefined)	none
CN1C(=O)c2cc(NC(=O)Cc3cccs3)ccc2OC[C@H]2O[C@@H](CC(=O)NCC3CCCCC3)CC[C@@H]21	none
C[C@@H]1CN([C@@H](C)CO)C(=O)Cc2cc(NC(=O)C3CCCCC3)ccc2O[C@H]1CN(C)Cc1ccc(Cl)c(Cl)c1	none
O=C(CCC1CCCC1)N1CCc2c([nH]c3ccccc23)C1c1cccnc1 (centres undefined)	none
CO[C@H]1CN(C(=O)c2cc(C)nc3c(C)c(C)ccc23)CC[C@H]1N	none
Cc1nc(N2CCCC2)nc2c1CCN(c1ncc(F)cn1)CC2	Tg IFNy HTS -86
CN(Cc1ccno1)C(=O)c1csc(Cc2ccccc2)n1	none
Nc1ccn([C@@H]2O[C@H](CO)[C@@H](O)[C@H]2O)c(=O)n1	none
Cc1ccc(NCN2C(=O)CSC2=O)c(C)c1	Tg IFNy HTS -88
O=C(NCc1c(Cl)cccc1Sc1ccc(Cl)cc1)c1ccc(Cl)cc1	Tg IFNy HTS -102
O=C(C[C@@H]1CC[C@@H]2[C@H](COC[C@@H](O)CN2CCC(F)(F)F)O1)NCc1ccc2c(c1)OCO2	none
COCC1CN(C(=O)c2cc(C)on2)Cc2nccn2C1 (centres undefined)	none
CN(C)C(=O)c1ccc(-c2cccc(-c3nc(C(=O)NC4CCCCC4)cc4c3[C@H](CCO)N([S@@](=O)C(C)(C)C)C4)c2)cc1	none
COc1ccc(C(N)=O)cc1-c1ccc(S(C)(=O)=O)cc1	none
O=C(c1ccccc1F)N1CCc2c([nH]c3ccccc23)C1c1ccccc1 (centres undefined)	none
CCCCN(C)C(=O)c1ccc(-c2nc(CN3CCN(c4ccccc4)CC3)c(C)o2)cc1	none
Cc1ccc(NC(=O)CN2C(=O)CCc3cc(S(=O)(=O)N4CCCCC4)ccc32)cc1C	none
O=C(c1ccccc1N1CCS(=O)(=O)CC1)N1C[C@H]2CC=CC[C@H]2C1	none
CCOc1ccc(C(=O)N2CC[C@@H](c3sccc3C)[C@H](O)C2)o1	none
CN1CC2(CCN(C(=O)C3(c4ccc(Cl)cc4)CCCCC3)C2)OC1=O (centres undefined)	none
CNc1cc(-c2ccc(CN)cn2)c2cc[nH]c2n1	none
Cc1ccnc(N2CCN(C3CCC4(CCNCC4)CC3)CC2)c1	none
C[C@@H]1CN([C@@H](C)CO)C(=O)c2cc(NC(=O)Nc3ccc4c(c3)OCO4)ccc2O[C@@H](C)CCCCO[C@H]1CN(C)S(=O)(=O)c1ccccc1	none
COc1cccc(-c2nc(-c3noc4ccc(C(=O)N5CCCN(C)CC5)cc34)co2)c1	none
COc1ccc(C)cc1NC(=O)N1CCC2(CC1)Nc1ccccc1-n1cccc12	none
CN(C)CCN1CCOCC2(CCCN(C(=O)c3ccc4nc[nH]c4c3)C2)C1 (centres undefined)	none
N#CCCn1nc(-c2cccnc2)oc1=O	none
c1ccc(-c2ccc3c(n2)CCc2ccccc2-3)cc1	none
CCc1ccccc1S(=O)(=O)N1CCc2nc(CNC(=O)C3CCC3)n(C)c2C1	Tg IFNy HTS -84
COc1ccc(CC(=O)NCCc2csc(-c3cccc(F)c3)n2)cc1OC	none
Cc1c(Cn2ccnc2-c2nc(C(C)C)cs2)cnn1C	none
Cc1ccc(C(=O)N2CCC3(CC2)C(=O)NCCN3CC2CC2)cn1	none
O=C(C[C@@H]1CC[C@@H]2[C@H](COC[C@@H](O)CN2C(=O)c2ccncc2)O1)Nc1ccc(-c2ccccc2)cc1	none
COc1ccc(-c2nnc(-c3nc(Nc4cccc(OC)c4)c4ccccc4n3)o2)cc1	none
Cc1ccccc1-c1cc(N2CCN(C)CC2)ncc1N(C)C(=O)C(C)(C)c1cc(C(F)(F)F)cc(C(F)(F)F)c1	Tg IFNy HTS -72.5
Cc1ccc(C2=NC3(CCN(CC(=O)Nc4c(C)cccc4C)CC3)NC2=O)cc1C	none
Nc1nc2ccc(-c3nc4ccccc4[nH]3)cc2s1	none
O=C(COC(=O)CN1C(=O)C(=O)c2ccccc21)Nc1nc2c(s1)CCCC2	none
NC1=NN=C(c2ccc3c(c2)OCCO3)CS1	Tg IFNy HTS -81.4
COc1ccc(OC)c(S(=O)(=O)N2CCC3(CC2)Nc2ccccc2-n2cccc23)c1	none
Cc1cccc(C2c3[nH]c4ccccc4c3CCN2C(=O)c2ccccc2Cl)c1 (centres undefined)	Tg IFNy HTS -110
CCN1CC[C@@]2(CN(Cc3cnn(C)c3)C[C@H]2c2ccccc2)C1=O	none
COc1ccc(OC)c(NC(=O)c2nc(Nc3ccc(C)cc3)c3ccccc3n2)c1	none
CCN1C(=O)CCc2cc(NS(=O)(=O)c3ccc(C)c(F)c3)ccc21	Tg IFNy HTS -72
Cc1ccc(CN2CCN(c3ncc(C)c(N(C)C)n3)CC2=O)cc1	Tg IFNy HTS -85.1
COc1ccc(CN2CCC3(CC(=O)N(c4ccc5c(c4)OCO5)C3)C2)cc1 (centres undefined)	none
CN1C(=O)c2cc(NC(=O)c3cccc(F)c3)ccc2OC[C@@H]2O[C@H](CC(=O)NCC3CCCCC3)CC[C@@H]21	none
